According to PubChem BioAssay (NCI):
The panel holds about 79,000 compounds, 15% with a hit somewhere; the sample as a whole holds those more often. Values without a mark were called inactive. Activity calls are given as the source filed them. No stated cut-off is given here; in the data, active means growth inhibition above about 70%; inactive means the rest.

Assay: NCI Yeast Anticancer Drug Screen. Data for the bub3 strain (AID 167)
Conditions: S. cerevisiae bub3 mutant strain, at 50.0 µM (retest, dose inferred, filed as 5.0), stronger effect = higher value
Procedure, shortened: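 Steps: expose the mutant yeast strain to compound; grow alongside vehicle-treated cultures; measure growth; express inhibition against the vehicle cultures.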

Structure (SMILES)	growth inhibition
CCOC(=O)c1ccc([N+](=O)[O-])o1	49%
CC(C)OC(=O)c1ccc(NCc2cc(O)ccc2O)cc1Cl	100% (active)
c1cc[c]([Sn]([NH]c2ncnc3[nH]cnc23)([NH]c2ncnc3[nH]cnc23)[c]2ccccc2)cc1	95% (active)
CCCCCCCCCCCCCCCCCC(=O)OCC(COC(=O)CCCN)OC(=O)CCCN (centres undefined)	99% (active)
CCCCN(CCCC)CCC(O)(c1ccc(OC)c2ccccc12)C(O)(CCN(CCCC)CCCC)c1ccc(OC)c2ccccc12 (centres undefined)	99% (active)
CC(C)(C)c1ccc(OC(=O)Nc2ccc(Cl)cc2[N+](=O)[O-])c(Br)c1	14%
O=[N+]([O-])c1ccc(NSc2ccccc2)cc1	98% (active)
COC(=O)CCC(NC(=S)N/N=C/c1ccccn1)C(=O)OC (centres undefined)	59%
O=C(Nc1ccccc1)OCCc1ccc(Br)cc1	7%
Cc1[nH]c2ccccc2c1/C=C1\C(=O)C2CCC1C2 (centres undefined)	80% (active)
O=[N+]([O-])c1ccc2c(c1)OCO2	3%
CC(CO)[C@H]1OC(=O)C=C2[C@@]13O[C@@H]3[C@H]1OC(=O)[C@@]3(C)[C@H]4O[C@H]4C[C@@]2(C)[C@@H]13 (some centres undefined)	98% (active)
Cc1cc(C)nc(/C=C/c2ccc(/C=C/c3cc(C)cc(C)n3)cc2)c1	-11%
O=C1C=CC(=O)N1c1cccc(F)c1	100% (active)
COc1ccc(C(=O)C(CN2CCCC2)CN2CCCC2)cc1	81% (active)
O=C1NN(C2=NNC3(C(=O)N2)c2ccccc2-c2ccccc23)C(c2ccccc2)=N/C1=C/c1ccc(O)cc1	9%
CC1=NN(C(=O)c2ccc(Cl)cc2)C(=O)C1N=Nc1ccc(S(=O)(=O)Nc2ncccn2)cc1 (centres undefined)	-8%

Structure (SMILES)	growth inhibition
CCN(CC)CCCNc1ncc(C)c2c1c1ccc3c(O)cccc3c1n2C	35%
O=C1SCCN1/N=C/c1ccc([N+](=O)[O-])o1	80% (active)
CC(C)(C)C1=NC(=S)SC2=NC(=O)C3(NN21)c1ccccc1-c1ccccc13	72% (active)
Clc1ccc2oc(N3CCCCC3)nc2c1	15%
Cc1ccnc(NC(c2ccccc2)c2ccc3cccnc3c2O)c1 (centres undefined)	96% (active)
CC(=O)N(C1=C(Cl)C(=O)c2ccccc2C1=O)c1ccc(Cl)cc1	99% (active)
CSc1cc(C(=O)O)nc(N)n1	-4%
COc1ccc([C@H]2c3cc4c(cc3OC(O)(CO)[C@H]2C(=O)O)OCO4)c(OC)c1 (some centres undefined) (tested in a mixture with another compound)	76% (active)
CC(C)C(C)OC(=O)Nc1cccc(O)c1 (centres undefined)	-74%
O=C(CC1(O)C(=O)Nc2c(Cl)ccc(Cl)c21)c1ccc(Cl)cc1Cl (centres undefined)	-2%
CCOC1(OCC)Oc2c(Cl)c(Cl)c(Cl)c(Cl)c2OC1(OCC)OCC	97% (active)
CCN(CC)CC(C)(C)C(=O)/C=C/c1ccc(Cl)c(Cl)c1	98% (active)
O=c1c(NO)c([N+](=O)[O-])cnn1-c1ccccc1	28%
O=C(Cl)c1cc(-c2ccc(Cl)cc2)nc2c(Cl)cccc12	99% (active)
COC/C=N/Nc1ccc([N+](=O)[O-])cc1	98% (active)
Cn1c(N)c(NC(=O)CCl)c(=O)n(C)c1=O	7%
CCOC(=O)C(C)(c1c(C)[nH]c2ccccc12)c1c(C)[nH]c2ccccc12	96% (active)
